Records with an inconclusive call do not appear. Activity calls are given as the source filed them. The calls were made as follows: active = hit-call score of the fitted dose curve at least 0.9, where 1 is the maximum; inconclusive = response in the unintended direction; inactive = score below 0.9.
Experiments:
[1] = biological target: Cellular tumor antigen p53 (Homo sapiens) (UniProt P04637); assay: TOX21_p53_BLA_p5_ratio: Tox21 HCT-116 p53 Agonism Beta-lactamase Assay, Ratio, Phase 5 (AID 2283599)
Sequence of Cellular tumor antigen p53 (Homo sapiens) (P04637 whole entry, looked up): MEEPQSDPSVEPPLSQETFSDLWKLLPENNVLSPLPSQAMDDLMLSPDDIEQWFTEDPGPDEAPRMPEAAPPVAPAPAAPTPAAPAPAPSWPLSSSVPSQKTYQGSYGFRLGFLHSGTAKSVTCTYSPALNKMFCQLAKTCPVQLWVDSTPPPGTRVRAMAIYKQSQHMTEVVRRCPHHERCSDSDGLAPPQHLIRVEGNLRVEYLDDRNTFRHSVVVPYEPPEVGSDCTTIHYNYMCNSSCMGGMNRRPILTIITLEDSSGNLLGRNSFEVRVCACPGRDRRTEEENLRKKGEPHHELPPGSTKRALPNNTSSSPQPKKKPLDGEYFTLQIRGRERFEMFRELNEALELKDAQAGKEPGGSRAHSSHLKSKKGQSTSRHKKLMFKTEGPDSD
Procedure, shortened: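 Beta-lactamase reporter ratio (blue 460 nm over green 530 nm, 405 nm excitation) after 2 h CCF4-AM loading, in HCT-116 cells exposed 16 h at 37 C to compounds pinned at 217-fold dilution. Increases relative to DMSO baseline scored.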

[2] = TOX21_p53_BLA_p5_viability: Viability Assessment in the Tox21 HCT-116 p53 Agonism Beta-lactamase Assay, Phase 5 (AID 2283600)
Procedure, shortened: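 Viability came from CellTiter-Glo ATP luminescence, read after 30 min at room temperature. Before this, HCT-116 p53-bla cells (4000/well) had 16 hours of compound exposure at 37C, with DMSO stocks diluted 217-fold on transfer.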

[3] = biological target: Cellular tumor antigen p53 (Homo sapiens) (UniProt P04637); assay: TOX21_p53_BLA_p4_ratio: Tox21 HCT-116 p53 Agonism Beta-lactamase Assay, Ratio, Phase 4 (AID 2283601)
Procedure, shortened: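 Signal is the blue/green (460nm/530nm) ratio of cleaved versus uncleaved CCF4-AM substrate, read after 2 h substrate loading. Cells were HCT116 carrying the p53-responsive beta-lactamase reporter, dosed 16 h at 37C, 5% CO2; CellTiter-Glo measured in parallel.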

[4] = Tanguay_ZF_120hpf_MORT_legacy: (Legacy) Oregon State University Tanguay Lab 120 Hour Post-fertilization zebrafish Assay for Mortality (AID 2283633)
Procedure, shortened: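 Static waterborne exposure from 6 to 120 hpf at 28C of single dechorionated wild-type (5D) embryos per well, 0.64% DMSO final. Death recorded present/absent by brightfield at 24 and 120 hpf.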

[5] = Tanguay_ZF_120hpf_YSE_legacy: (Legacy) Oregon State University Tanguay Lab 120 Hour Post-fertilization zebrafish Assay for Yolk Sac Edema (AID 2283634);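 as to AC50: actives raise the incidence of yolk sac edema above the DMSO baseline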
Procedure, shortened: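 Presence or absence of yolk sac edema was recorded at 120 hpf in surviving larvae. These were wild-type Tropical 5D embryos, chorion removed at 4 hpf, held in static exposure at 28C from 6 hpf with 0.64% DMSO vehicle.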

[6] = Tanguay_ZF_120hpf_AXIS_legacy: (Legacy) Oregon State University Tanguay Lab 120 Hour Post-fertilization zebrafish Assay for Body Axis Malformation (AID 2283635);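 as to AC50: potency for an increased fraction of larvae scored with body axis malformation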
Procedure, shortened: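 Binary scoring of axis defects at 120 hpf under brightfield, fitted positive versus DMSO. Tropical 5D embryos, chorion removed by pronase at 4 hpf, were singly exposed in sealed, dark plates at 28C from 6 hpf; DMSO 0.64% final.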

[7] = Tanguay_ZF_120hpf_EYE_legacy: (Legacy) Oregon State University Tanguay Lab 120 Hour Post-fertilization zebrafish Assay for Eye Malformation (AID 2283636);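 also: binary presence or absence of eye malformation scored by brightfield in 120 hpf larvae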
Procedure, shortened: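 Binary brightfield scoring of eye defects at 120 hpf after static exposure from 6 hpf of single pronase-dechorionated wild-type embryos (28C, 0.64% DMSO). Non-mortality endpoints omitted where embryos died; fit vs DMSO.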

[8] = Tanguay_ZF_120hpf_SNOU_legacy: (Legacy) Oregon State University Tanguay Lab 120 Hour Post-fertilization zebrafish Assay for Snout Malformation (AID 2283637)
Procedure, shortened: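 Binary snout-malformation call at 120 hpf in wild-type 5D embryos, chorion removed by pronase, under static exposure from 6 hpf at 28C (0.64% DMSO). Embryos dying by 24 or 120 hpf excluded.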

[9] = Tanguay_ZF_120hpf_JAW_legacy: (Legacy) Oregon State University Tanguay Lab 120 Hour Post-fertilization zebrafish Assay for Jaw Malformation (AID 2283638);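 as to AC50: active means more embryos with jaw malformation than DMSO controls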
Procedure, shortened: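 Binary jaw-malformation call at 120 hpf by brightfield microscopy. Embryos (Tropical 5D strain, chorion removed at 4 hpf) were dosed statically at 6 hpf, one per well, at 28C with 0.64% DMSO. Embryos that died were not scored.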

[10] = Tanguay_ZF_120hpf_OTIC_legacy: (Legacy) Oregon State University Tanguay Lab 120 Hour Post-fertilization zebrafish Assay for Otic Vesicle Malformation (AID 2283639)
Procedure, shortened: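 Statically exposed wild-type 5D zebrafish embryos, kept sealed and dark at 28C through 120 hours post fertilization, were examined by brightfield microscopy for otic vesicle defects. Responses were recorded as present or absent and analysed relative to DMSO.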

Measured: AC50

CCCOC(=O)c1ccc(O)cc1
active: [5] 35 µM | [6] 46.4 µM | [8] 39.3 µM | [9] 10 µM | [10] 40 µM
inactive: [1] | [2] | [3] | [4] | [7]

Cc1cc(CCN2CCN(c3nsc4ccccc34)CC2)cc2c1NC(=O)CC2(C)C
active: [3] 82.8 µM | [5] 3.6 µM | [6] 5.38 µM | [7] 3.05 µM | [8] 3.18 µM | [9] 3.26 µM | [10] 6.42 µM
inactive: [1] | [2] | [4]

Nc1cccc2c(N)cccc12
inactive: [1] | [2] | [3] | [4] | [5] | [6] | [7] | [8] | [9] | [10]

OC1CCC(C2CCCCC2)CC1 (centres undefined)
inactive: [1] | [2] | [3] | [4] | [5] | [6] | [7] | [8] | [9] | [10]

OCCC(F)(F)C(F)(F)C(F)(F)C(F)(F)C(F)(F)C(F)(F)F
inactive: [1] | [2] | [3] | [4] | [5] | [9] | [10]

COC(=O)CCCCC(=O)OC
inactive: [1] | [2] | [3] | [4] | [6] | [7] | [8] | [9] | [10]

CC(C)CCCCCCOC(=O)CCCCC(=O)OCCCCCCC(C)C
inactive: [3] | [4] | [5] | [7] | [8] | [9] | [10]

CCc1nn(C2CCCCC2)c2cc(C3(C#N)CCC(C(=O)O)CC3)ccc12 (centres undefined)
active: [3] 75.2 µM | [5] 0.324 µM | [6] 0.384 µM | [7] 0.377 µM | [8] 0.344 µM | [9] 0.332 µM | [10] 3.66 µM
inactive: [1] | [2]

CN1CCC[C@H]1c1cccnc1
inactive: [4] | [5] | [6] | [7] | [8] | [9] | [10]

CCCCCCCCCCCCc1ccccc1S(=O)(=O)O
inactive: [4] | [5] | [6] | [7] | [8] | [10]

CC(C)(C)c1cccc(C(C)(C)C)c1O
inactive: [1] | [2] | [3] | [4] | [5] | [7] | [8] | [9] | [10]

c1ccc2c(c1)ccc1ccccc12
inactive: [3] | [4] | [5] | [6] | [7] | [8] | [9]

CCC(=C(c1ccc(O)cc1)c1ccc(OCCN(C)C)cc1)c1ccccc1
inactive: [4] | [5] | [6] | [7] | [8] | [9] | [10]

CC(O)C(=O)O (centres undefined)
inactive: [1] | [3]

Cc1cc(C)c(O)c(C)c1
inactive: [1] | [2] | [3] | [4] | [6] | [8] | [9] | [10]

ClC1=C(Cl)C(Cl)(Cl)C(Cl)=C1Cl
inactive: [1] | [2] | [3] | [5] | [6] | [7] | [8] | [9] | [10]

C#C[C@]1(O)CC[C@H]2[C@@H]3CCC4=CC(=O)CC[C@@H]4[C@H]3CC[C@@]21C
inactive: [4] | [5] | [6] | [7] | [8] | [9] | [10]

C=C(C)C(=O)OCCC(F)(F)C(F)(F)C(F)(F)C(F)(F)C(F)(F)C(F)(F)F
inactive: [1] | [3] | [4] | [5] | [6] | [7] | [8] | [10]

O=C(O)c1ccccc1C(c1ccc(O)cc1)c1ccc(O)cc1
inactive: [4] | [5] | [6] | [7] | [8] | [9] | [10]

NC(=O)N(O)[C@@H]1C=C[C@H](Oc2cccc(Oc3ccc(F)cc3)c2)C1
active: [3] 74.5 µM
inactive: [1] | [4] | [5] | [6] | [7] | [8] | [9]

O=C1OC2(c3ccccc31)c1cc(Br)c(O)c(Br)c1Oc1c2cc(Br)c(O)c1Br
inactive: [2]

CC(=O)NC1(c2cccc(F)c2)CCN(CC[C@@]2(c3ccc(Cl)c(Cl)c3)CN(c3ccccc3)C(=O)CO2)CC1
active: [1] 70.3 µM | [2] 60.3 µM | [3] 65 µM
inactive: [4] | [5] | [7] | [8] | [10]

COCC(C)OCC(C)O (centres undefined)
inactive: [4] | [7] | [8] | [9] | [10]

C[C@@H]1C[C@H]2[C@@H]3CCC4=CC(=O)C=C[C@]4(C)[C@@]3(F)[C@@H](O)C[C@]2(C)[C@@]1(O)C(=O)COP(=O)(O)O
inactive: [1] | [2] | [4] | [5] | [6] | [7] | [8] | [9] | [10]

CC[C@H](C)[C@@H](C(=O)O)n1sc2ccccc2c1=O
inactive: [1] | [4] | [5] | [6] | [7] | [8] | [9] | [10]

CCCCC(CC)COC(=O)CCCCC(=O)OCc1ccccc1 (centres undefined)
inactive: [2] | [3] | [4] | [5] | [6] | [7] | [8] | [9] | [10]

CCOC(=O)CC(O)(CC(=O)OCC)C(=O)OCC
inactive: [3] | [4] | [5] | [6] | [7] | [8] | [9] | [10]

N#C[C@@H]1CC(F)(F)CN1C(=O)CNC1CC2CCC(C1)N2c1ncccn1 (some centres undefined)
inactive: [2] | [3] | [4] | [5] | [6] | [7] | [8] | [9] | [10]

OCCC(F)(F)C(F)(F)C(F)(F)C(F)(F)C(F)(F)C(F)(F)C(F)(F)C(F)(F)F
inactive: [1] | [2] | [3] | [4] | [6] | [8]

CN(C)C=O
inactive: [1] | [3] | [4] | [5] | [6] | [8] | [9] | [10]

CC(C)(C)c1cc(C(C)(C)C)c(O)c(C(C)(C)C)c1
inactive: [1] | [2] | [4] | [5] | [6] | [7] | [8] | [9]

CCCCCCCCOC(=O)CCCCCCCCC(=O)OCCCCCCCC
inactive: [1] | [4] | [5] | [6] | [7] | [8] | [9] | [10]

CC(=O)CC(C)(C)O
inactive: [1] | [3] | [4] | [5] | [6] | [8] | [9] | [10]

OC1CCCCC1
inactive: [1] | [2] | [4] | [5] | [6] | [7] | [8] | [9] | [10]

CCCCCCC(=O)O
inactive: [2] | [3] | [4] | [5] | [6] | [8] | [9] | [10]

CCCCOCCO
inactive: [1] | [2] | [4] | [6] | [7] | [8] | [9]

CCCCCCCCCCCCCCCS(=O)(=O)Oc1ccccc1
inactive: [1] | [3] | [4] | [5] | [6] | [8] | [9] | [10]
